Our source for the inhibition values is PubChem BioAssay AID588335 (The Scripps Research Institute Molecular Screening Center, 2011).

The campaign covered roughly 360,000 compounds. About 4,500 (1.2%) were called active. What follows is part of a selection rich in actives, with near analogues and random picks from the rest. A number with no mark means an inactive call. No stated cut-off is given here; in the data, active means inhibition above about 30%; inactive means the rest.

Broadly, the inhibition is the drop in the measured response relative to a control, in per cent.

The experiment can be described thus: GDH-TPI coupling enzyme inhibitors, primary screen, artefact control for M. tuberculosis FBA inhibitor project, biochemical, absorbance, full deck (AID 588335).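 Further: 0% = DMSO wells and 100% = wells lacking the enzyme.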 The settings on record: GDH-TPI coupled enzyme counterscreen, NADH absorbance; at 4.8 µM; hits give high values.
Consider `C1=C(N2CCOCC2)/C(=C/c2nc3ccccc3[nH]2)CC1`, for which the inhibition was 34.8% (active). For the molecule `O=C(COC(=O)/C=C/c1ccc2c(c1)OCO2)NC1CCS(=O)(=O)C1` (stereo not drawn), the inhibition was 23.7%.

With `COc1ccc(C2/C(=C(/O)c3ccc(OC(C)C)cc3)C(=O)C(=O)N2CCCN2CCOCC2)cc1` (stereo not drawn), the inhibition is 11.5%.

Take `C=CCn1c(CCNC(=O)c2cccs2)n[nH]c1=S`: the inhibition is -2.53%.

Turning to `COc1ccc2[nH]c3c(c2c1)CCN1C(=O)C(CC(=O)NCc2cccc(C(F)(F)F)c2)C[C@H](C(=O)N2CCOCC2)[C@@]31C` (stereo partly drawn), the inhibition was -0.94%. On to `COc1cccc(/C=C(/CC(=O)Nc2ccc(N3CCOCC3)cc2)c2nc3ccccc3s2)c1`, for which the inhibition is 32.1% (active). Turning to `Cc1ccc(NC(=O)c2cnc(SCC(=O)NCC3CCCO3)n(C)c2=O)cc1` (stereo not drawn), the inhibition was 33.3% (active). Then `Cc1cc(C)c(C)c(S(=O)(=O)N2CCN(C(=O)c3ccc4c(=O)n5c(nc4c3)CCC5)CC2)c1C`, with 5.92%; and `O=C(COc1cc(Cl)c(Cl)cc1Cl)NCCc1ccccn1`, with 3.15%; and `CCOC(=O)c1c(C)[nH]c(C)c1C(=O)COC(=O)/C=C/c1cccc([N+](=O)[O-])c1`, with 5.36%. On to `Cc1ccc(CNC(=O)CCNC(=O)Cn2ccc3ccccc3c2=O)cc1`, for which the inhibition was 7.19%. In the case of `CCC(C)Sc1nc2c(cnn2-c2ccc(F)cc2)c(=O)[nH]1` (stereo not drawn), the inhibition was 8.15%. On to `CCc1ccc(-n2c(SCc3cc(=O)n4cc(Br)ccc4n3)nc3[nH]ncc3c2=O)cc1`, for which the inhibition was 24%.

`CN(CCC1CCOCC1)Cc1cn[nH]c1-c1ccc(-c2ccccc2)cc1`: the inhibition is 13%. Consider `Nc1nc(O)c(CC(=O)O)s1`, for which the inhibition was 5.96%.

Consider `CCCc1nc(N2CCN(C)CC2)c2sc(=S)n(-c3ccccc3)c2n1`, for which the inhibition was 11.9%.

On to `Cn1c(=O)[nH]c(=O)c2c1nc(NCCCn1ccnc1)n2Cc1cccc(Br)c1`, for which the inhibition is 33.2% (active). As for `O=C(NCCc1ccccn1)c1cc(-c2ccc(Cl)cc2)nc2ccccc12`, the inhibition is 19.5%. As to `O=C(Nc1cc(F)ccc1F)c1ccc2c(=O)n3c(nc2c1)CCC3`, the inhibition is 5.36%. For `COC(=O)c1c(-c2ccsc2)oc2ccc(-c3cc(OC)c(OC)c(OC)c3)cc12`, the inhibition was 10.3%.

Consider `Cc1cc(=O)oc2c3c(cc(OCC(=O)N[C@H](C(=O)O)c4ccccc4)c12)OC(C)(C)CC3`, for which the inhibition was 31.4% (active). `NC(=O)CCC(NS(=O)(=O)c1ccc(Cl)cc1)C(=O)NCc1ccccc1Cl` (stereo not drawn): the inhibition was 5.93%.

In the case of `Cc1c(C(=O)NCCN2C(=O)S/C(=C\c3cccs3)C2=O)cccc1[N+](=O)[O-]`, the inhibition was 39.5% (active). The result for `C=CCNC(=O)COc1coc(CN2CCN(Cc3ccccc3)CC2)cc1=O` reads -4.97%; that for `CC(NC(=O)C(=O)N/N=C/c1ccc(Cl)cc1)c1ccccc1` (stereo not drawn), -6.35%. For `Cc1ccc(/C=N/NC(=O)Cn2ccc(C(F)(F)F)n2)o1`, the inhibition was 7.37%.

As for `Cc1ccccc1-n1c(C)cc(/C=C2\NC(=O)NC2=O)c1C`, the inhibition was 32.7% (active). Turning to `O=C(/C=C/c1ccco1)Nc1ccc(Oc2ccccc2)cc1`, the inhibition is 38% (active). Take `NC(=S)NN=Cc1ccc(OC(=O)COc2cc(Cl)c(Cl)cc2Cl)cn1`: the inhibition is 49.8% (active). For the molecule `CCC(=O)Oc1cccc(C(=O)Nc2ccc(-c3nnc(-c4ccco4)o3)cc2)c1`, the inhibition is 35.6% (active).

With `COc1ccc(/C=C/C(=O)NC(=S)NN2CCCCC2c2cccnc2)cc1` (stereo not drawn), the inhibition is 10.5%. As to `Cc1ccc(-n2nc3cc(C)c(NC(=O)c4cccnc4)cc3n2)cc1`, the inhibition is 15.4%. The result for `NS(=O)(=O)c1ccc(NC(=O)COC(=O)c2cc3ccccc3oc2=O)cc1` reads 32.9% (active); that for `COc1ccc(CN(C)C(C)C(=O)NC2CCCc3ccccc32)cc1` (stereo not drawn), -4.42%; that for `Cn1c(SCC(=O)Nc2ccc(Cl)cc2)nc(O)cc1=O`, 4.39%. On to `COc1cccc(Nc2ncccc2C(=O)O)c1`, for which the inhibition is 11.1%. For the molecule `O=[N+]([O-])c1ccc2oc(-c3cccc(O)c3)nc2c1`, the inhibition is 15.8%. Regarding `CCSC(C)CC1C/C(=N/O)c2c(C)noc2C1` (stereo not drawn), the inhibition is -6.62%.

On to `CCCCN1C(=O)c2ccc(C(=O)Nc3ccc(S(=O)(=O)N(C)C)cc3)cc2C1=O`, for which the inhibition is 2.95%. With `O=C(CN1C(=O)S/C(=C\c2ccccc2F)C1=O)NCCCn1ccnc1`, the inhibition was 33.6% (active). Then `COC(=O)c1cnn2c(C(F)(F)F)cc(-c3ccco3)nc12`, with 16.7%.

On to `COc1ccccc1/C=C/C1=NC(=C\N(C)C)/C(=O)O1`, for which the inhibition is 32.5% (active). In the case of `c1ccc(-c2nnc3n2NC(c2ccc4c(c2)OCO4)S3)cc1` (stereo not drawn), the inhibition was 17.1%. The result for `Cn1c(=O)c2c(-c3cccc(Br)c3)c(C#N)c(N)nc2n(C)c1=O` reads 32.1% (active). As to `Cc1nc2ccccc2c(C)c1C(=O)c1ccc(F)cc1`, the inhibition is -2.59%. On to `O=C(NC1CCCCC1)C1CCC(CNS(=O)(=O)c2ccccc2)CC1` (stereo not drawn), for which the inhibition is -8.09%. `O=c1[nH]c(/C=C\c2cccc(C(F)(F)F)c2)nc(O)c1[N+](=O)[O-]`: the inhibition is 16.2%. As to `Cc1cccc(C)c1NC(=O)CNC(=O)c1ccc(N2CCOCC2)c([N+](=O)[O-])c1`, the inhibition is 1.79%. Consider `NC1=NOC(=O)C1C1CCCCC1` (stereo not drawn), for which the inhibition is -5.11%. `O=C(N/N=C/c1c(O)n(C2CC2)c(=S)[nH]c1=O)c1ccccc1`: the inhibition was 25.8%. The result for `COC(=O)c1cccc(NC(=O)CSc2nc(C)cc(=O)[nH]2)c1` reads -11.5%. Take `Cc1ccccc1CCNC(=O)C1CCC(=O)N(Cc2ccc(Cl)cc2)C1` (stereo not drawn): the inhibition was -2.1%. The result for `COc1cc(/C=N/NC(=O)c2ccc(N3CCCC3=O)cc2)ccc1O` reads 43.2% (active). Take `NC1=NC(=O)S/C1=C\c1ccc(O)cc1`: the inhibition is 15.8%.

Turning to `CC1=C(C(=O)Nc2cc(C)ccn2)C(c2cnn(C)c2)C2=C(CC(c3ccccc3)CC2=O)N1` (stereo not drawn), the inhibition was 16.7%. With `COc1ccc(C(=O)/C=C/c2ccc(-c3ccccc3)cc2)cc1CSCC(=O)O`, the inhibition is 37.5% (active). `COc1ccc(C2=NS(=O)(=O)N(C)C(C(=O)N3CCCCC3)=C2)cc1`: the inhibition was 24.4%. Take `CC(C)[C@H](NC(=O)c1ccccc1F)C(=O)Nc1cccc(S(=O)(=O)N2CCOCC2)c1`: the inhibition was -3.11%. The result for `O=C(Nc1ccc(OCC(=O)N2CCOCC2)cc1)c1cc(F)c(F)cc1Cl` reads 6.18%.

Consider `C=CCOc1ccc(/C=N/n2cncn2)cc1OC`, for which the inhibition is 19.5%. Take `CN(C(=O)CC(NC(=O)c1ccccc1)(c1ccccc1)c1ccccc1)c1ccccc1`: the inhibition was -10.6%. The result for `Cc1ccc(-n2c(SCC(=O)NCCC3=CCCCC3)nc3n[nH]c(C)c3c2=N)cc1Cl` reads -1.52%.

With `CCOc1ncccc1C(=O)N(C)CC(=O)Nc1ccc(F)cc1`, the inhibition was -5.34%. As for `CCc1nnc(NC(=O)CCC(=O)N2CCN(c3cc(C)ccc3C)CC2)s1`, the inhibition was -2.21%. As for `NC(=O)Cn1cc(C(=O)c2ccccc2F)c2ccccc21`, the inhibition was 1.25%. As for `CC1(C(=O)Nc2cccc(Oc3ccccc3)c2)CCN1Cc1ccccc1Cl` (stereo not drawn), the inhibition is 11.5%.

As to `CCC(C)(C)NC(=O)C(c1ccc(O)cc1)N(Cc1ccco1)C(=O)CCC(=O)Nc1ccccn1` (stereo not drawn), the inhibition was 0%.

With `Cc1cc(C)c2nc3nc(C)cc(C)c3c(N)c2c1`, the inhibition was 4.65%.
